# Test results as given in PubChem BioAssay (NCI).
# The panel holds about 83,000 compounds, 20% with a hit somewhere; the sample as a whole holds those more often.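 Compound tested at a single concentration for 48 hours in 96-well plates; a percent growth value below 10 was scored as active.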 Values without a mark were called inactive. Calls of active or inactive are those of the source.
# Columns and labels:
# Assay in all cases: NCI-60 one-dose screen, 48 h (100 = growth as untreated, 0 = no growth, -100 = all killed)
# Details in all cases: 10 µM
# NCI-H23 lung = system: NCI-H23 lung
# NCI-H226 lung = system: NCI-H226 lung
# NCI-H322M lung = system: NCI-H322M lung
# HOP-62 NSCLC = system: HOP-62 NSCLC
# NCI-H460 lung = system: NCI-H460 lung
# NCI-H522 lung = system: NCI-H522 lung
# A549/ATCC NSCLC = system: A549/ATCC NSCLC
# 786-0 renal = system: 786-0 renal
# COLO 205 colon = system: COLO 205 colon
# DU-145 prostate = system: DU-145 prostate
# K-562 leukemia = system: K-562 leukemia
# MDA-MB-231 breast = system: MDA-MB-231 breast
# RXF 393 renal = system: RXF 393 renal
# SF-268 CNS = system: SF-268 CNS
# SF-295 CNS = system: SF-295 CNS
# SF-539 CNS = system: SF-539 CNS
# UACC-257 melanoma = system: UACC-257 melanoma
# M14 melanoma = system: M14 melanoma
# HCT-15 colon = system: HCT-15 colon
# MALME-3M melanoma = system: MALME-3M melanoma
Compound,growth (NCI-H23 lung),growth (NCI-H226 lung),growth (NCI-H322M lung),growth (HOP-62 NSCLC),growth (NCI-H460 lung),growth (NCI-H522 lung),growth (A549/ATCC NSCLC),growth (786-0 renal),growth (COLO 205 colon),growth (DU-145 prostate),growth (K-562 leukemia),growth (MDA-MB-231 breast),growth (RXF 393 renal),growth (SF-268 CNS),growth (SF-295 CNS),growth (SF-539 CNS),growth (UACC-257 melanoma),growth (M14 melanoma),growth (HCT-15 colon),growth (MALME-3M melanoma)
Nc1ccc2cc(S(=O)(=O)O)cc(O)c2c1N=Nc1ccc(F)cc1,94.6%,107%,104%,109%,115%,100%,109%,100%,111%,118%,119%,112%,119%,114%,110%,95.9%,106%,100%,105%,
COc1cccc(C2C3=C(COC3=O)N(CCO)c3cc(OC)ccc32)c1 (stereo not drawn),26.3%,0.496% (active),44%,30.3%,0.788% (active),-34.8% (active),18%,27.9%,-16.4% (active),-4.6% (active),17.1%,8.33% (active),15.9%,31.6%,-20.3% (active),-6.71% (active),,6.29% (active),11.3%,
CCCCCCCCCCCC[n+]1ccc(C(N)=O)cc1,23.5%,35%,88.7%,33.7%,16.8%,4.75% (active),73.7%,40%,-73% (active),43%,7.8% (active),28.4%,-23.4% (active),22.1%,33.6%,8.16% (active),29.6%,10.8%,87.3%,
CO/N=C(/C(=O)NC1C(=O)N2C(C(=O)O)=C(COC(N)=O)CSC12)c1ccco1 (stereo not drawn),107%,109%,100%,112%,118%,99.4%,101%,96%,114%,127%,,107%,,124%,105%,100%,104%,102%,104%,94.3%
CCN(CC)CCOc1nc2cc(OC)c(OC)cc2c2c1-c1ccc(OC)cc1C2=O,77.3%,74.3%,83.9%,60.9%,25.6%,73.9%,66.1%,87.8%,72.7%,64.1%,69.6%,92.4%,86.2%,44.3%,29.6%,81.9%,101%,85.9%,81.4%,
CCOC(=O)CNC(=O)CCCCSc1ncnc2nc[nH]c12,113%,94.5%,173%,96.2%,97%,102%,109%,97.9%,111%,113%,85.7%,108%,,113%,127%,91.2%,81.2%,100%,101%,
O=C(/C(=C/c1ccccc1)CN1CCCCC1)c1ccccc1,-51.5% (active),-31% (active),47.1%,-26.5% (active),-23.9% (active),-84% (active),-14.2% (active),-91.5% (active),-79.1% (active),8.22% (active),2.9% (active),-24.8% (active),-77.6% (active),-9.79% (active),38.6%,-43.4% (active),-0.832% (active),-48.4% (active),-40.6% (active),
Oc1[nH]c2ccc(Cl)cc2c1/C=c1/ccc2c(c1)N=C(c1cccs1)N=2,64.4%,85%,78.4%,83.1%,66.1%,53.3%,63.5%,66.7%,73%,58.7%,30.9%,91.2%,49.7%,,41.4%,81.3%,48.5%,77.1%,55.4%,
